IL-1B inflam inh: qHTS for Inhibitors of Inflammasome Signaling: IL-1-beta AlphaLISA Primary Screen. activity change, % at 57.5 µM. THP-1 LPS/ATP IL-1B secretion, AlphaLISA, 16 h; active compounds read low. actives 4.7% (n = 360,000); in the data active means activity change below about -50%; inconclusive means mostly about -30% to -49%
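Secreted IL-1B measured by AlphaLISA bead assay after 16 h compound exposure of THP-1 cells; compounds (final up to 57.5 uM) added 1 h before LPS (250 ng/mL) and ATP (1.25 mM) stimulation; lower signal means less secretion.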
TDP1 cell CPT: qHTS for Inhibitors of human tyrosyl-DNA phosphodiesterase 1 (TDP1): qHTS in cells in presence of CPT. chicken DT40 Tdp1-/-;hTDP1 cells + 20 nM CPT, ATP luminescence, 48 h. Potency, µM (titrated, usually from 46.2 µM), inactives show top-dose activity change, negative = growth inhibition, most hits filed as inhibitors. actives 12% (n = 420,000); further: potency means the concentration at half of the fitted maximal effect; nearly all actives have a fitted effect of over 55% in size
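Chicken DT40 Tdp1-/- cells complemented with human TDP1, 400 cells/well, exposed to compounds plus 20 nM camptothecin for at least 48 h at 37 C; viability read as ATP content by CellTiter-Glo luminescence.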
DT40 TDP1 no CPT: qHTS for Inhibitors of human tyrosyl-DNA phosphodiesterase 1 (TDP1): qHTS in cells in absence of CPT | DT40 Tdp1-/- hTDP1 cells, no CPT, ATP luminescence, 48 h | Potency, µM (highest dose often 46.2 µM), for inactives: top-dose activity change, negative = growth inhibition, hits mostly inhibitors | actives 15% (n = 420,000) | AID 686978, 2013; further: potency means the concentration at half of the fitted maximal effect; nearly all actives have a fitted effect of over 55% in size
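No-CPT arm: Tdp1-/-;hTDP1 DT40 cells (400/well) plus compounds, incubated ≥48 hr at 37 °C. Readout CellTiter-Glo luminescence.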
HT1080 IDH1KD tx: qHTS for induction of synthetic lethality in tumor cells producing 2HG: qHTS for the HT-1080-IDH1KD cell line | HT-1080 IDH1 knockdown viability, ATP luminescence, 48 h | Potency, µM (doses to about 46.1 µM), inactives show top-dose activity, negative = toxicity, usual class: cytotoxic | actives 2% (n = 360,000) | AID 686971, 2013;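 further: potency means the concentration at half of the fitted maximal effect; 0% = DMSO wells and -100% = cell-free medium wells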
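% activity derives from luminescence (CellTiter-Glo), normalised to DMSO and no-cell wells. HT-1080-IDH1KD cells, 750/well, had 48 h compound exposure at 37 °C.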
HT1080NT lethal: qHTS for induction of synthetic lethality in tumor cells producing 2HG: qHTS for the HT-1080-NT fibrosarcoma cell line | HT-1080-NT fibrosarcoma viability, CellTiter-Glo ATP luminescence, 48 h | Potency, µM (doses to about 46.1 µM), without a hit: at the highest dose activity, negative = less viability, usual class: cytotoxic | actives 1.6% (n = 360,000) | AID 686970, 2013;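 further: NT is the 2HG producing partner of a matched IDH1 knockdown line; potency means the concentration at half of the fitted maximal effect; 0% = DMSO-treated cells and -100% = media-only wells without cells; nearly all actives have a fitted effect of over 55% in size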
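Fibrosarcoma NT cells, 750 per well in 5% FBS RPMI, were exposed to compound for 48 hours. Viability: CellTiter-Glo luminescence.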
* hit, by the source's call; ? = inconclusive; . = not tested or not shown; [ ] = dose if it differs, or a comment. This is a sample that favours compounds with a hit; in the whole collection about 19% have one here. Unless noted, the call rests on the fitted dose curve; in most records, active means well fitted curve in the direction sought with a large enough effect; inconclusive means small, poorly fitted or top-dose-only effect, or another doubt; inactive means no such curve, though single readings can be large; an effect the other way counts as inactive or inconclusive. Unless noted, on the % scale 0 is the no-effect control and ±100 the full control effect.

SMILES	IL-1B inflam inh	TDP1 cell CPT	DT40 TDP1 no CPT	HT1080 IDH1KD tx	HT1080NT lethal
C1CCCN(C2CCNCC2)CC1	-6.6	?	-8.5%	-2.8%	-15.6%
CC1=C(C)[N+](=O)C2CCCCC2N1[O-] (centres undefined)	-8.7	?	4.7%	3.7%	3.6%
CCOC(=O)[C@]12Cc3cc(OC)ccc3[C@H]1N(C)C(=O)c1ccccc12	?	-26.7%	?	13.8%	8.6%
[O]=[Cd]	.	-4.4%	10.6%	.	.
Nc1nc(F)nc2c1ncn2[C@@H]1O[C@H](CO)[C@@H](O)[C@H]1O	-74.2*	0.058µM*	0.164µM*	0.231µM*	0.651µM*
O=C(CCn1nc(-c2ccc(Cl)cc2)ccc1=O)N1CCC2(CC1)OCCO2	-4.0	-17.1%	-9.4%	0.1%	-1.8%
O=C1NC(=O)C(CCc2ccncc2)(CCc2ccccn2)C(=O)N1c1ccc(Br)cc1 (centres undefined)	23.9	10.3µM*	9.2µM*	-22.3%	-10.8%
CC1CC(O)[C@]2(O)[C@]13CC(=O)OC[C@@]2(C)[C@@](C)(O)C(=O)C3 (some centres undefined)	.	5.0%	25.2%	.	.
CN(Cc1ccccc1)C1CCCN(C(=O)COc2ccccc2Cl)C1 (centres undefined)	-8.4	?	16.4µM*	-1.6%	-7.6%
CCOC(=O)[C@]12Cc3cc(C)ccc3[C@H]1N(C)C(=O)c1ccccc12	-13.1	16.4µM*	16.4µM*	-16.2%	0.3%
COc1ccc(C2C(C(=O)N3CCC4(CC3)OCCO4)c3cc(OC)c(OC)cc3C(=O)N2C)cc1 (centres undefined)	-0.6	0.7%	-9.2%	17.5%	14.7%
Cc1[nH]c2ccccc2c1CCN	-4.1	-28.7%	?	-6.7%	-15.5%
CC(C)(C)n1cc(C(=O)c2ccccc2)cc1-c1ccccc1	18.3	25.9µM*	?	6.9%	19.1%
COc1ccc(CCn2c(O)c(/C=N/N3CCOCC3)c(=O)[nH]c2=O)cc1OC	18.1	6.6%	-26.6%	0.8%	-2.0%
O=C(Nc1ccc(Cl)c(C(F)(F)F)c1)[C@@H]1CC=C[C@@H]2CCN(Cc3ccccc3)C(=O)[C@@H]21	-15.6	?	?	11.4%	8.1%
CC1CCN(c2ccccc2NC(=O)c2cc3ccccc3o2)CC1	0.0	?	?	-27.2%	-12.8%
C=C1C([C@@H](O)C[C@H](C)C2O[C@@]3(CCCCO3)CC[C@H]2C)OC2CC[C@@]3(CC[C@@H](/C=C/[C@@H](C)C4CC(C)=C[C@]5(O4)O[C@H](C[C@@](C)(O)C(=O)O)CCC5O)O3)OC2[C@@H]1O (some centres undefined)	.	0.013µM*	0.0104µM*	.	.
O=C(Oc1ccccc1)N1CCC2(CC1)CN(C(c1ccccc1)c1ccccc1)C2	.	-12.2%	?	.	.
N[C@H](C(=O)O)[C@@H]1CC(Cl)=NO1	.	1.68µM*	2.11µM*	.	.
Cc1cccc(NC(=O)c2cc3c(=O)n4ccccc4nc3n2C)c1C	.	0.92µM*	0.651µM*	.	.
COc1cc2c(cc1OC)[C@@H]1C(=O)c3ccc4c(c3OC1CO2)CC(C(C)C)O4 (some centres undefined)	.	0.0651µM*	0.082µM*	.	.
O=C(O)c1nn(Cc2ccc(Cl)c(Cl)c2)c2ccccc12	.	3.5%	-3.0%	.	.
O=C(COc1ccc(S(=O)(=O)N2CCCCC2)cc1)N1CCN(Cc2ccccc2)CC1	9.4	?	?	-1.2%	1.3%
CCOC(=O)C1(CCc2ccccc2)CCN(C2CCSCC2)CC1	-17.6	8.2µM*	6.51µM*	10.8%	-0.4%
Cc1n[nH]c(C)c1CCCCOc1ccc([N+](=O)[O-])cc1	12.4	14.6µM*	?	-2.4%	7.5%
SMILES	IL-1B inflam inh	TDP1 cell CPT	DT40 TDP1 no CPT	HT1080 IDH1KD tx	HT1080NT lethal
CN1C2CCC1CC(OC(=O)c1ccc(Cl)cc1)C2 (centres undefined)	-8.2	?	?	-1.6%	-12.0%
CN(C)c1ccc(CNC(=O)Cn2c(=O)oc3cc(S(=O)(=O)N4CCCCCC4)ccc32)cc1	.	11.6µM*	-28.3%	.	.
CC(C)(C)C(=O)OCC12CCC(O1)C1(C)C(=O)OCC21 (centres undefined)	7.5	-5.2%	-4.8%	27.1%	28.5%
COc1ccc(-c2nc3ccc(C(=O)N4CCC5(CC4)OCCO5)cc3nc2-c2ccc(OC)cc2)cc1	-4.7	?	?	-1.3%	-10.8%
CC1(C)CC[C@]2(C)CC[C@]3(C)C4C[C@@H]5OO[C@@]6(O5)C(CCCC6(C)C)[C@]4(C)CC[C@@]3(C)C2C1 (some centres undefined)	4.7	8.2µM*	5.17µM*	-7.7%	5.4%
CCCCn1c(C)c(C(=O)OCC)c2c(CN3CCOCC3)c(O)ccc21	-60.4*	-21.1%	-16.9%	-25.6%	-10.7%
CCOc1c(Cl)cc(CNc2ccc(S(N)(=O)=O)cc2)cc1OC	27.0	?	16.4µM*	-10.9%	-0.4%
Cc1nn(-c2nccs2)c2c1C(=O)CC(C)(C)C2Br (centres undefined)	?	?	16.4µM*	-28.7%	-15.9%
CCCCNC(C)(C)[P+](=O)O	.	-3.7%	6.5%	.	.
COc1ccc(N2C(=O)NC(=O)/C(=C\c3ccccc3[N+](=O)[O-])C2=O)cc1	5.6	-19.5%	-10.6%	-5.1%	2.3%
COc1ccc(OC)c(CN2CCN(C(=O)COc3cccc(C)c3)CC2)c1	-4.5	25.9µM*	?	-0.7%	-1.1%
CCC1C2Cc3ccc(O)cc3C1(CC)CCN2C (centres undefined)	-6.5	-14.9%	-19.3%	5.6%	2.2%
Cc1cccc(NC(=O)CSc2nc3ccccc3c(=O)n2C)c1C	-10.0	8.2µM*	4.11µM*	-1.4%	1.2%
CCc1ccccc1NC(=O)c1cccn(Cc2ccccc2F)c1=O	.	-9.6%	-0.5%	.	.
CS(=O)(=O)N1CCC2(CC1)CN(Cc1ccncc1)C2	.	1.9%	5.9%	.	.
CC(C)=CCOc1c2occc2cc2ccc(=O)oc12	6.4	-18.1%	-0.6%	16.9%	3.7%
CC1=CC(=O)OC2CC3OC4C[C@@H](C)C5OC6CC7O[C@]8(C)C/C=C\C9OC%10CC%11OC(CC(C)CO)CC(O)[C@]%11(C)OC%10CC9OC8C[C@]7(C)O[C@]6(C)CCC5OC4C[C@]3(C)OC12 (some centres undefined)	-7.6	18.4µM*	20.6µM*	8.9%	-2.1%
Cc1cccc(Cn2c(=O)n(Cc3ccc(C(=O)NC4CCN(Cc5ccccc5)CC4)cc3)c(=O)c3ccccc32)c1	.	4.11µM*	3.26µM*	.	.

Screening data (PubChem BioAssay)
